Experimental data from PubChem BioAssay AID504832 (National Center for Advancing Translational Sciences (NCATS), 2011).
Hit rate of the full screen: of about 310,000 compounds, about 18,000 (5.8%) were called active. Not shown: some 22% with an inconclusive outcome. The entries come from a sample that favours actives as a whole. Values without a mark were called inactive. The call rests on the fitted dose curve; in most records, active means well fitted inhibition curve with a large enough effect; inconclusive means small, poorly fitted or top-dose-only effect, or another doubt; inactive means no such curve, though single readings can be large or run the other way.

test: Primary qHTS for delayed death inhibitors of the malarial parasite plastid, 48 hour incubation; details: P. falciparum luciferase growth in erythrocytes; series mostly up to 28.7 µM; activity change, negative = inhibition: at the top concentration
Outline: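 Growth was read as firefly luciferase luminescence after a 48 h, 37 C, 5% CO2 exposure of compounds to reporter-bearing P. falciparum cultures (0.1% parasitemia, 2% hematocrit final) in Albumax-supplemented RPMI 1640.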
On the % scale 0 is the no-effect control and ±100 the full control effect; potency means the concentration at half of the fitted maximal effect.

In order of falling “activity change, negative = inhibition” value:
1. Cc1nn(C)cc1CNC(=O)Nc1ccc(Cl)cc1  135%
2. CNC(=O)COC(=O)c1cc(-c2ccc(OC)cc2)nc2ccccc12  67.7%
3. Cc1cccc([C@@H]2[C@@H]3C(=O)N(C)C(=O)[C@@H]3[C@@H]3C(=O)Nc4ccccc4C(=O)N23)c1  24.5%
4. COc1ccc(Cl)cc1C(=O)NCc1cn(C)nc1C  16.2%
5. c1ccc2sc(N3CCNCC3)nc2c1  13.3%
6. Cc1ccc(C)c(S(=O)(=O)Nc2cccc(-n3cnnn3)c2)c1  10.6%
7. CC1CCCCC12NC(=O)N(CC(=O)Nc1ccc(S(=O)(=O)Nc3ncccn3)cc1)C2=O (stereo not drawn)  6.18%
8. O=C(Nc1cccc2cccnc12)c1cccc(Cl)c1  4.48%
9. CCN(C(=O)CN1C(=O)/C(=C/c2ccc(F)cc2)SC1=S)C1CCS(=O)(=O)C1 (stereo not drawn)  3.15%
10. CC(OC(=O)C1CC(=O)N(Cc2ccccc2)C1)C(=O)Nc1ccccc1[N+](=O)[O-] (stereo not drawn)  1.87%
11. N#Cc1cccc(CSc2ncnc(N)n2)c1  0.429%
12. CC(C)C(c1nnnn1C(C)(C)C)N1CCN(Cc2cccnc2)CC1 (stereo not drawn)  -2.9%
13. COc1ccccc1CN(C)c1nnnn1-c1ccccc1  -3.57%
14. COc1cccc(C(=O)Nc2nnc(S(=O)(=O)N3CCOCC3)s2)c1  -5.86%
15. CCC(C)(C)n1nnnc1CN1CCN(c2nc3ccc(C)cc3cc2C#N)CC1  -6.08%
16. O=C(CCCN1C(=O)/C(=C\c2ccccc2)SC1=S)Nc1ccccc1O  -7.43%
17. COc1ccccc1NC(=O)c1cc(Cl)nc2ccccc12  -7.46%
18. Cc1cnc(C)c(N2CCN(C(=O)C3CCC(=O)N(CCc4cccc(F)c4)C3)CC2)n1 (stereo not drawn)  -9.75%
19. COc1ccc(N2CC(C(=O)N[C@@H](C)C(=O)N3CCCCC3)CC2=O)cc1 (stereo partly drawn)  -10.3%
20. CCCC(c1nnnn1C(C)(C)C)N1CCN(Cc2ccccc2)CC1 (stereo not drawn)  -12.9%
21. CCC(C)(C)n1nnnc1C(c1ccc(OC)c(OC)c1)N1CCN(C(=O)c2ccco2)CC1 (stereo not drawn)  -16.9%
22. Cc1ccc(S(=O)(=O)NCCC(=O)NC2CCN(Cc3ccccc3)CC2)cc1  -18.6%

With `Cc1ccc(-c2cc(C(=O)NCc3cn(C)nc3C)c3cc(Br)ccc3n2)cc1` the Potency was 2.94 µM (active).
For `O=C1/C(=C/c2ccc(F)cc2)SC(=S)N1CCCC(=O)N1CCCCC1CCO` (stereo not drawn), the Potency was 11.7 µM (active).
In the case of `COc1ccc(NC(=O)c2cc(-c3cc(OC)c(OC)c(OC)c3)nc3ccccc23)c(OC)c1`, the Potency is reported as 5.22 µM (active).
With `CCC(C)(C)n1nnnc1C(c1ccccc1OC)N1CCSCC1` (stereo not drawn) the Potency was 11.7 µM (active).
With `COc1ccccc1C(c1nnnn1C(C)(C)C)N1CCN(Cc2ccccc2)CC1` (stereo not drawn) the Potency was 13.1 µM (active).
In the case of `CCC(C)(C)n1nnnc1C(c1cccs1)N1CCN(c2nc3ccccc3s2)CC1` (stereo not drawn), the Potency is reported as 11.7 µM (active).
